Measured values published in PubChem BioAssay.
Results filed as inconclusive are left out. Calls of active or inactive are those of the source.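 The calls were made as follows, unless noted: active = normalized viability below 100% at a tested concentration; inactive = the rest.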

What was measured:
[1] = growth inhibition of DIPG cells – cell-based, MIPE4.0 library, CellTiter-Glo luminescence, qHTS (AID 1347066; cut-off not given, nearly all actives have AC50 up to about 30 µM;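 also: cells exposed to compound for 48 hours before readout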); conditions: SU-DIPG-VI viability, CellTiter-Glo ATP luminescence
[2] = growth inhibition of DIPG cells – cell-based, MIPE5.0 library, qHTS (AID 1347068; cut-off not given, nearly all actives have IC50 up to about 30 µM); conditions: SU-DIPG-XXV viability
[3] = viability loss with induced miR-34 in A549 – imaging, A549 dox-inducible miR-34, nuclei and caspase counts, primary screen (AID 1347080;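 active = compounds whose cell count with miR-34 switched on is under 0.7 times the count with it off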); conditions: A549 miR-34 inducible, Hoechst nuclei count, 48 h
[4] = compounds altering HSF1 focus formation in cells – imaging, Selleck Cancer Library (AID 1347162; in the data active = plate-normalised HSF1 focus index below about 0.46); conditions: human cells, HSF1 nuclear foci imaging, at 10 µM; SSMD: measured here: HSF1 foci SSMD mean; cell count: measured here: cell number; plate-normalised HSF1 focus index: stronger effect = lower value
[5] = MELAS cybrid and Rieske KO viability enhancers – cell-based, MELAS cybrids, Rieske KO mouse fibroblasts, CellTiter-Glo, primary screen (AID 1508586;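 active = mean z-score across replicates of 1.96 or higher in either the MELAS or the Rieske mutant cell line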;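 also: z relative to plate mean and SD of compound and empty wells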); conditions: low glucose
[6] = drug combination growth inhibition, ovarian cancer – cell-based, oncology-focused library, rucaparib conditional, profiling panel (AID 1508598); conditions: patient-derived ovarian cancer cells, CellTiter-Glo viability, 144 h, stronger effect = lower value
[7] = JHH-DIPG-1 glioma cell viability, MIPE5.0 library, CellTiter-Glo luminescence, qHTS (AID 1347067; cut-off not given, nearly all actives have AC50 up to about 26 µM;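 also: cells exposed to compound for 48 hours before readout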); conditions: JHH-DIPG-1 glioma viability, CellTiter-Glo ATP luminescence
[8] = at 0.000305 µM, OCI-C5x cells, with rucaparib 10 µM, 100% = cells with rucaparib alone
[9] = at 0.000305 µM, OCI-C5x cells, without rucaparib
[10] = at 0.000305 µM, OCI-P5x cells, with rucaparib 20 µM, 100% = cells with rucaparib alone
[11] = at 0.000305 µM, OCI-P5x cells, without rucaparib
[12] = at 0.00122 µM, OCI-C5x cells, with rucaparib 10 µM, 100% = cells with rucaparib alone
[13] = at 0.00122 µM, OCI-C5x cells, without rucaparib
[14] = at 0.00122 µM, OCI-P5x cells, with rucaparib 20 µM, 100% = cells with rucaparib alone
[15] = at 0.00122 µM, OCI-P5x cells, without rucaparib
[16] = at 0.00488 µM, OCI-C5x cells, with rucaparib 10 µM, 100% = cells with rucaparib alone
[17] = at 0.00488 µM, OCI-C5x cells, without rucaparib
[18] = at 0.00488 µM, OCI-P5x cells, with rucaparib 20 µM, 100% = cells with rucaparib alone
[19] = at 0.00488 µM, OCI-P5x cells, without rucaparib
[20] = at 0.0195 µM, OCI-C5x cells, with rucaparib 10 µM, 100% = cells with rucaparib alone
[21] = at 0.0195 µM, OCI-C5x cells, without rucaparib
[22] = at 0.0195 µM, OCI-P5x cells, with rucaparib 20 µM, 100% = cells with rucaparib alone
[23] = at 0.0195 µM, OCI-P5x cells, without rucaparib
[24] = at 0.0781 µM, OCI-C5x cells, with rucaparib 10 µM, 100% = cells with rucaparib alone
[25] = at 0.0781 µM, OCI-C5x cells, without rucaparib
[26] = at 0.0781 µM, OCI-P5x cells, with rucaparib 20 µM, 100% = cells with rucaparib alone
[27] = at 0.0781 µM, OCI-P5x cells, without rucaparib
[28] = at 0.313 µM, OCI-C5x cells, with rucaparib 10 µM, 100% = cells with rucaparib alone
[29] = at 0.313 µM, OCI-C5x cells, without rucaparib
[30] = at 0.313 µM, OCI-P5x cells, with rucaparib 20 µM, 100% = cells with rucaparib alone
[31] = at 0.313 µM, OCI-P5x cells, without rucaparib
[32] = at 1.25 µM, OCI-C5x cells, with rucaparib 10 µM, 100% = cells with rucaparib alone
[33] = at 1.25 µM, OCI-C5x cells, without rucaparib
[34] = at 1.25 µM, OCI-P5x cells, with rucaparib 20 µM, 100% = cells with rucaparib alone
[35] = at 1.25 µM, OCI-P5x cells, without rucaparib
[36] = at 5 µM, OCI-C5x cells, with rucaparib 10 µM, 100% = cells with rucaparib alone
[37] = at 5 µM, OCI-C5x cells, without rucaparib
[38] = at 5 µM, OCI-P5x cells, with rucaparib 20 µM, 100% = cells with rucaparib alone
[39] = at 5 µM, OCI-P5x cells, without rucaparib

Cn1cc(C2=C(c3cn(C4CCN(Cc5ccccn5)CC4)c4ccccc34)C(=O)NC2=O)c2ccccc21
6710: cell count [4]
active: viability [6, 23] 98.4% | viability [6, 31] 93.7% | viability [6, 35] 92.6% | viability [6, 39] 99.4%
-2.05: z-score ([5]; Rieske KO mouse fibroblast survival, CellTiter-Glo 72 h)
6030: cell count ([3]; measured here: total cells with miR-34 induction, stronger effect = lower value)
inactive: outcome [1] | outcome [2] | fold change ([3]; stronger effect = lower value, cell number ratio, induced over uninduced) 0.96 | plate-normalised HSF1 focus index [4] 1.03 | z-score ([5]; MELAS cybrid survival, CellTiter-Glo 48 h, stronger effect = higher value) -0.204 | viability [6, 8] 118% | viability [6, 9] 151% | viability [6, 10] 108% | viability [6, 11] 115% | viability [6, 12] 136% | viability [6, 13] 148% | viability [6, 14] 113% | viability [6, 15] 105% | viability [6, 16] 127% | viability [6, 17] 136% | viability [6, 18] 109% | viability [6, 19] 105% | viability [6, 20] 138% | viability [6, 21] 144% | viability [6, 22] 106% | viability [6, 24] 127% | viability [6, 25] 149% | viability [6, 26] 119% | viability [6, 27] 105% | viability [6, 28] 136% | viability [6, 29] 146% | viability [6, 30] 111% | viability [6, 32] 149% | viability [6, 33] 156% | viability [6, 34] 113% | viability [6, 36] 159% | viability [6, 37] 140% | viability [6, 38] 102%
6280: cell count ([3]; measured here: total cells without miR-34 induction)
0.559: SSMD [4]
1.18: fold change ([3]; measured here: relative caspase fold change +Dox/-Dox)

Cc1sc2c(c1C)C(c1ccc(Cl)cc1)=N[C@@H](CC(N)=O)c1nnc(C)n1-2
active: viability [6, 10] 89.8% | viability [6, 11] 93.2% | viability [6, 15] 96.7% | viability [6, 16] 99.7% | viability [6, 17] 94.7% | viability [6, 18] 97.5% | viability [6, 19] 97.3% | viability [6, 20] 64.4% | viability [6, 21] 66.5% | viability [6, 22] 82.4% | viability [6, 23] 90% | viability [6, 24] 38.4% | viability [6, 25] 48.1% | viability [6, 26] 54.9% | viability [6, 27] 77.6% | viability [6, 28] 20.3% | viability [6, 29] 29.5% | viability [6, 30] 31.5% | viability [6, 31] 66.2% | viability [6, 32] 16.4% | viability [6, 33] 26.3% | viability [6, 34] 24% | viability [6, 35] 64.7% | viability [6, 36] 14.7% | viability [6, 37] 20.8% | viability [6, 38] 19% | viability [6, 39] 56.3%
inactive: outcome [7] | outcome [2] | viability [6, 8] 106% | viability [6, 9] 111% | viability [6, 12] 111% | viability [6, 13] 124% | viability [6, 14] 100%
